Here are results for 15 compounds from PubChem BioAssay (NCATS).

The structures appear in SMILES notation. Results filed as inconclusive are left out. Active and inactive are the calls of the source. Unless noted, the call rests on the fitted dose curve; in most records, active means well fitted curve in the direction sought with a large enough effect; inconclusive means small, poorly fitted or top-dose-only effect, or another doubt; inactive means no such curve, though single readings can be large; an effect the other way counts as inactive or inconclusive.

The target of assay [1] is Voltage-gated inwardly rectifying potassium channel KCNH2 (Homo sapiens) (UniProt Q12809). The assay is described as follows: qHTS Assay for Small Molecule Inhibitors of the Human hERG Channel Activity (AID 588834).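 Further: lower thallium flux fluorescence means stronger hERG block; nearly all actives have a fitted effect of over 50% in size.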 Further: potency means the concentration at half of the fitted maximal effect. The gist of the method:
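Kinetic FDSS fluorescence; U2OS + hERG BacMam (~100 virus particles/cell); FluxOR Tl+ flux; ~10 min cpd; AC50 (Hill).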

Assay [2] concerns the target Glutaminase kidney isoform, mitochondrial (Homo sapiens) (UniProt O94925). Kind of assay: qHTS for Inhibitors of Glutaminase (GLS): LOPAC Validation (AID 624146).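 Further: glutamate product detected by oxidase and peroxidase coupled Amplex red fluorescence gain; on the % scale 0 is the no-effect control and ±100 the full control effect; nearly all actives have a fitted effect of over 60% in size.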 The gist of the method:
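Glutamate formation by hKGA was monitored fluorometrically using coupled glutamate oxidase, HRP and Amplex Red. Substrate was added as 1 mM L-glutamine solution; incubation was 30 min at RT after an initial read.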

Assay [3] can be described thus: qHTS of Trypanosoma Brucei Inhibitors: LOPAC Validation (AID 624147). Further: 0% is about no effect. In outline: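 Assay buffer: 50 mM TEA pH 7.2, 100 mM KCl, 10 mM MgCl2, 0.05% BSA, 0.01% Tween-20. Pyruvate kinase from T. brucei plus substrate met compound, then ADP (130 uM final). Luminescence was read post 45 min RT.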
Assay [4] addresses Glucagon-like peptide 1 receptor (Homo sapiens) (UniProt P43220). Kind of assay: qHTS of GLP-1 Receptor Agonists: LOPAC Validation (AID 624148).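 Further: luminescence from a luciferase reporter switched on by cAMP; 0% is about no effect; higher luminescence signal means agonism.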 The gist of the method: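 Agonism scored as increased luciferase luminescence driven by cAMP in HEK293 clones carrying GLP-1R. Cells settled 12 hours, received compound for 4-6 hr at 37 deg C, 5% CO2, and were read after 12 min detection reagent at RT.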

A short description of assay [5]: qHTS of Nrf2 Activators: LOPAC Validation (AID 624149). Further: 0% is about no effect. The gist of the method: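 AREc32_Fluc cells, 1000/well in OPTI-MEM with 5% FBS, grown overnight, then exposed to compounds for 24 hr at 37 deg C, 5% CO2. ARE-driven firefly luciferase read by Steady-Glo luminescence after 30 min at RT.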
Assay [6] in a line: HTS Assay for Allosteric Antagonists of the Human D2 Dopamine Receptor: Hit Validation in HTRF (AID 624455).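 Further: stable D1 dopamine receptor cell line scored for blocking the D1 response; on the % scale 0 is the no-effect control and ±100 the full control effect.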 The gist of the method:
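Hit validation in cells stably expressing the D1 dopamine receptor, run in HTRF format. Compounds were tested for their ability to inhibit the D1-mediated response.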

The nature of assay [7]: Cytotoxicity counterscreen for NFkB agonists and antagonists (AID 624476).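 Further: cells exposed to compound for 48 hours.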 Further: potency means the concentration at half of the fitted maximal effect.
Assay [8] is described as follows: qHTS Assay for Identification of Small Molecule Agonists for NFkB Signaling Pathway. (AID 624478). Further: 0% is about no effect. In outline:
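NFkB-bla ME-180 cells carry a beta-lactamase reporter. They received compound plus TNF alpha at 10 pM final (its EC50) for 5 h at 37 C. Reporter activity was read as 460/530 nm emission ratio after 2 h LiveBLAzer substrate loading.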

Assay [9] in a line: qHTS Assay for Identification of Small Molecule Antagonists for NFkB Signaling Pathway. (AID 624479; calls by dose curve;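 further: pathway stimulated with TNF alpha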; further: potency means the concentration at half of the fitted maximal effect).
The nature of assay [10]: Cell Proliferation Assay against the TMD8 Cell Line (AID 651645).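 Further: cells exposed to compound for 48 h before reading.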 The settings on record: TMD8 DLBCL cell line proliferation/viability; at 46.1 µM (top of the series). In outline: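 Viability by CellTiter-Glo after 48 h compound exposure of 500 log-phase TMD8 cells per well (RPMI, 5% FBS). Percent activity scaled between DMSO (100%) and 9.2 uM final bortezomib (0%).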
The nature of assay [11]: Cell Proliferation Assay against the HBL1 Cell Line (AID 651646).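 Further: cells exposed to compound for 48 h before reading.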 The conditions noted are these: HBL1 DLBCL cells; at 46.1 µM (top of the series). In outline: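 Luminescent ATP read-out (CellTiter-Glo) after 48 h compound exposure of HBL1 cells at 37 °C; percent activity was scaled between DMSO as 100% and 9.2 uM bortezomib (final) as 0%.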
Assay [12] has as its target Retinoic acid receptor RXR-alpha (Homo sapiens) (UniProt P19793). Kind of assay: qHTS assay for small molecule antagonists of retinoid X receptor alpha signaling (AID 588546; active means well fitted inhibition curve with a large enough effect in the signal ratio, with a control signal flat, not every such curve was filed as active; the % refers to the signal ratio; further: on the % scale 0 is the no-effect control and ±100 the full control effect). The settings on record: HEK293T RXRa-UAS-bla, beta-lactamase ratio, antagonist mode. In outline: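 Beta-lactamase reporter inhibition, read as CCF4 fluorescence ratio (ex 405, em 460/530 nm) after 2 h at RT. HEK293T UAS-bla cells, 2500/well, were stimulated with 9-cis-RA at 500 or 100 nM final alongside test compound for 18 h at 37 C.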

Assay [13] addresses Thyroid hormone receptor beta (Homo sapiens) (UniProt P10828). Kind of assay: qHTS assay for small molecule antagonists of thyroid hormone receptor beta signaling (AID 588547; active means well fitted inhibition curve with a large enough effect in the signal ratio, with a control signal flat, not every such curve was filed as active; the % refers to the signal ratio;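 further: cells stimulated with 0.4 nM T3 agonist during compound exposure; on the % scale 0 is the no-effect control and ±100 the full control effect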). The settings on record: TR-UAS-bla HEK293, beta-lactamase ratio, antagonist mode, 18 h. The gist of the method: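 Inhibition of T3-driven (0.4nM final) beta-lactamase reporter activity was measured over 0.59 nM to 92 uM compound after 18 h at 37 C. The cells were GripTite HEK293 TR-UAS-bla in charcoal/dextran-stripped serum, with CCF4 ratio read-out and IC50 from Hill fits.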

The nature of assay [14]: qHTS assay for small molecule agonists of the antioxidant response element (ARE) signaling pathway (AID 651741; active means well fitted activation curve with a large enough effect in the signal ratio; the % refers to the signal ratio; further: potency means the concentration at half of the fitted maximal effect). The settings on record: HepG2 ARE-bla reporter, beta-lactamase FRET ratio, 16 h. In outline: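 Quantitative HTS in HepG2 cells stably expressing an ARE-beta-lactamase reporter; 16 h compound exposure at 37 C, followed by 2 h room-temperature incubation with LiveBLAzer B/G FRET substrate and fluorescence measurement.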

Assay [15] deals with Luciferin 4-monooxygenase (Photinus pyralis) (UniProt P08659). The assay is described as follows: Biochemical firefly luciferase enzyme assay for NPC (AID 624030). Further: nearly all actives have a fitted effect of over 70% in size. Further: potency means the concentration at half of the fitted maximal effect. In outline: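 Direct inhibition of firefly luciferase enzyme (10 nM final, 50 mM Tris Acetate) assessed by luminescence within 5 minutes. Percent activity scaled between DMSO and PTC124 positive control, with concentration-effect curves classified by fit quality and response.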
Sequence of Luciferin 4-monooxygenase (Photinus pyralis) (P08659 whole entry, looked up): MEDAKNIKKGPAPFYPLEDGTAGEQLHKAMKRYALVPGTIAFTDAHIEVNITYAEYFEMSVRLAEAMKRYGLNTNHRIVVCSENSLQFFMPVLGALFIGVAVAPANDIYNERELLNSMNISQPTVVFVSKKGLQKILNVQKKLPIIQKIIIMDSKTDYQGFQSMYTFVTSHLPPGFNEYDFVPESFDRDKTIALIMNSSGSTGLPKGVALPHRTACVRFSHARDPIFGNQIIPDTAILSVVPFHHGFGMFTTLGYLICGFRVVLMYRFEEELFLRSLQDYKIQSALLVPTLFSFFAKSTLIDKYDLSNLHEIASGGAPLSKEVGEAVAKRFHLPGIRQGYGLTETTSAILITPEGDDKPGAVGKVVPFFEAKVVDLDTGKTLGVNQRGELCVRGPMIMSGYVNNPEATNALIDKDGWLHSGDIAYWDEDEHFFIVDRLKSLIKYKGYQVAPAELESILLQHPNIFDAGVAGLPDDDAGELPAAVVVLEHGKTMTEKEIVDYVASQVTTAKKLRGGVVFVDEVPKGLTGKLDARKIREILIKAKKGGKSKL

The nature of assay [16]: S16 Schwann cell viability assay (CellTiter-Glo assay) (AID 624031).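 Further: native untransfected S16 rat Schwann cells; cellular ATP luminescence as a viability measure; plate controls were DMSO-treated cells for no effect and cell-free wells for full effect; nearly all actives have a fitted effect of over 70% in size.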 The gist of the method:
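Concentration-effect curves come from CellTiter-Glo luminescence of S16 rat Schwann cells after 24 h compound exposure. Each reading was normalized to DMSO wells (0%) and wells without cells, and curves were ranked by r2 and response magnitude.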

A short description of assay [17]: S16 Schwann cell PMP22 intronic element firefly luciferase assay (AID 624032).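 Further: plate controls were DMSO for no effect and PTC124 positive control mean for full effect; nearly all actives have a fitted effect of over 30% in size.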 The gist of the method:
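Luciferase reporter of PMP22 intronic-element expression in stably transfected S16 rat Schwann cells, read by ONE-Glo luminescence after 24 h compound exposure at 37 C. Activity scaled between DMSO (0%) and positive-control PTC124; concentration-effect curves quality-classified.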

Assay [18] can be described thus: Cell Proliferation Assay against the TMD8 Cell Line (Caspase readout at 16 hrs) (AID 651712). Further: potency means the concentration at half of the fitted maximal effect. The gist of the method: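 Apoptotic response of TMD8 cells was judged from caspase 3/7 activation following a 16 hour compound incubation at 37 °C. Luminescent signal was converted to percent activity, with DMSO set as 0% and 9.2 uM final bortezomib as 100%.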
Assay [19] can be described thus: S16 Schwann cell PMP22 intronic element beta-lactamase assay (AID 624044; calls by dose curve; further: nearly all actives have a fitted effect of over 15% in size; further: potency means the concentration at half of the fitted maximal effect). The gist of the method: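 Rat S16 Schwann cells with beta-Lac driven by a PMP22 intronic element, compound-treated 24 h at 37 °C. LiveBLAzer FRET B/G read: 460 nm normalized to potassium clavulanate vs DMSO; 535 nm FRET as viability; concentration-effect curves classified.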
Assay [20] can be described thus: Cell Proliferation Assay against the TMD8 Cell Line (Caspase readout at 8 hrs) (AID 651713). In outline:
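TMD8 cells in RPMI plus 5% FBS were treated with compound for 8 h at 37C. Caspase 3/7 activation was read by Caspase-Glo luminescence. Percent activity was scaled from DMSO (0%) to 9.2 uM bortezomib final (100%).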

Sequence of Voltage-gated inwardly rectifying potassium channel KCNH2 (Homo sapiens) (Q12809 whole entry, looked up): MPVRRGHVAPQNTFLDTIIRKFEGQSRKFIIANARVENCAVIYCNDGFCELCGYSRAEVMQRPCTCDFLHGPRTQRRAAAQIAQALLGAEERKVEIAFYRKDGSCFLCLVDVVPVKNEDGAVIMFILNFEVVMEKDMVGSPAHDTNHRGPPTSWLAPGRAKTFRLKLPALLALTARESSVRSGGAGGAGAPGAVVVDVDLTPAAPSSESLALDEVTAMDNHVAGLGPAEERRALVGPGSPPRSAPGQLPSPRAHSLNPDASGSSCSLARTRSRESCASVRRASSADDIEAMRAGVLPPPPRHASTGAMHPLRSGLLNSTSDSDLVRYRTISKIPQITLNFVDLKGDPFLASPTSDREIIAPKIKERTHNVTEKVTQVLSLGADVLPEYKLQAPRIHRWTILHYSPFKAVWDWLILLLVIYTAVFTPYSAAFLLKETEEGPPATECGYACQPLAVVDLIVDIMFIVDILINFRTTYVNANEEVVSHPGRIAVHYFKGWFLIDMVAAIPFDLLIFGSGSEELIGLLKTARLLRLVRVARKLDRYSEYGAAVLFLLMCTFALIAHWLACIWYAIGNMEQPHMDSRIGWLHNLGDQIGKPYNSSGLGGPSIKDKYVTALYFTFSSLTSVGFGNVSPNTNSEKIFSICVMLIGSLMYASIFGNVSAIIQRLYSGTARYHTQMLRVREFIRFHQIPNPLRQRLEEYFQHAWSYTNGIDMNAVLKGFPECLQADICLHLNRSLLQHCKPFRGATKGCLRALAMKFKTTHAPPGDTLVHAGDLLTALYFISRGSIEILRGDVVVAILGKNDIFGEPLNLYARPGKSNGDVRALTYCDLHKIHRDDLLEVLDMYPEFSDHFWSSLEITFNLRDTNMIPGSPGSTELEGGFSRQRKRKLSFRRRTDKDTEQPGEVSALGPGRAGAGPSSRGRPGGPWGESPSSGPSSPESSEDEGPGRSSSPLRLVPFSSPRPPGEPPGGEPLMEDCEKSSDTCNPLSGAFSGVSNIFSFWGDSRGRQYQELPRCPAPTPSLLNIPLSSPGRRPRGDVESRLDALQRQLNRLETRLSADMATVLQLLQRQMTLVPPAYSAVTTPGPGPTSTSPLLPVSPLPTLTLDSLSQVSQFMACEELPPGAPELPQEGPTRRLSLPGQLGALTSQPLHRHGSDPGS
Sequence of Glutaminase kidney isoform, mitochondrial (Homo sapiens) (O94925 whole entry, looked up, canonical isoform): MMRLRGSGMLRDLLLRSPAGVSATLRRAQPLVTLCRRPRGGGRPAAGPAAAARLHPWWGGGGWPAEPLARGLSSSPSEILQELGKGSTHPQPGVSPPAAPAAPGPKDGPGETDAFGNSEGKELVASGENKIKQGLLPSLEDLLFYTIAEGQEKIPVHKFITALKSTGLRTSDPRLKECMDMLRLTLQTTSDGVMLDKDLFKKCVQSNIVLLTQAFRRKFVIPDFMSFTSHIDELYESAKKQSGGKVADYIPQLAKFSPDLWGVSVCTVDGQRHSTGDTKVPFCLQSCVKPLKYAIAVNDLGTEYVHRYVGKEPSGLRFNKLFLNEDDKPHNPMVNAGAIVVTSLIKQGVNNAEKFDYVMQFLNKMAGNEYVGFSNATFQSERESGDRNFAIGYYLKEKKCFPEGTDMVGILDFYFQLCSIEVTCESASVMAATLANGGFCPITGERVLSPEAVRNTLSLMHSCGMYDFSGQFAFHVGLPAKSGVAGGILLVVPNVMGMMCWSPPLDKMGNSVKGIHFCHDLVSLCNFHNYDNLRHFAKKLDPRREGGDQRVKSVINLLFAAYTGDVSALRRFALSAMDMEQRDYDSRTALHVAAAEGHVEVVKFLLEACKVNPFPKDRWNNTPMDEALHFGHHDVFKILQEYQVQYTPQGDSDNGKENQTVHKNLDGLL
Sequence of Glucagon-like peptide 1 receptor (Homo sapiens) (P43220 whole entry, looked up): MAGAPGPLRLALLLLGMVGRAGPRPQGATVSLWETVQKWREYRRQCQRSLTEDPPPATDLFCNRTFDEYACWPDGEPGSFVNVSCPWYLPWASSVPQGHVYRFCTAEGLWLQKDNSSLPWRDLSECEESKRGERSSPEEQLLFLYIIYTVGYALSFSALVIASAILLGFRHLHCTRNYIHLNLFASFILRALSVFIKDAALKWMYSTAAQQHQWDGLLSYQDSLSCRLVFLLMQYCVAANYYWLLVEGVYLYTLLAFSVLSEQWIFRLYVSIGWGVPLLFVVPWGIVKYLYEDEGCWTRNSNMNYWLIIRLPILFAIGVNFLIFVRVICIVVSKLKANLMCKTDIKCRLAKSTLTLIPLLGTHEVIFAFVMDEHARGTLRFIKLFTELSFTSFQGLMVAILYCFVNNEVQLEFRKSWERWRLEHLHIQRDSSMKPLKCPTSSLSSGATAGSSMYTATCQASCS
Sequence of Thyroid hormone receptor beta (Homo sapiens) (P10828 whole entry, looked up): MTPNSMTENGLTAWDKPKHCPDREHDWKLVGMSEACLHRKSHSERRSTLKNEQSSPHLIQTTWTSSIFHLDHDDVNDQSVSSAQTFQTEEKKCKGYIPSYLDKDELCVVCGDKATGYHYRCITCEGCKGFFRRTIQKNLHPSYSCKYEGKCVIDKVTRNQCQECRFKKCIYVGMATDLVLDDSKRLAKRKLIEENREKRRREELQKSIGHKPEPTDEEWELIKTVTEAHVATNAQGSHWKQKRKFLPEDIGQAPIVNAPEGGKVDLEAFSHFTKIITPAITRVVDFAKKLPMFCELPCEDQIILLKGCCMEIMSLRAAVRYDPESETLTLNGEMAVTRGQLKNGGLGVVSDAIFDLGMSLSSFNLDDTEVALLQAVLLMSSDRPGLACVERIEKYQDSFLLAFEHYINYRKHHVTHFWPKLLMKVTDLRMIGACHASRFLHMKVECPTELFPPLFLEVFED
Sequence of Retinoic acid receptor RXR-alpha (Homo sapiens) (P19793 whole entry, looked up): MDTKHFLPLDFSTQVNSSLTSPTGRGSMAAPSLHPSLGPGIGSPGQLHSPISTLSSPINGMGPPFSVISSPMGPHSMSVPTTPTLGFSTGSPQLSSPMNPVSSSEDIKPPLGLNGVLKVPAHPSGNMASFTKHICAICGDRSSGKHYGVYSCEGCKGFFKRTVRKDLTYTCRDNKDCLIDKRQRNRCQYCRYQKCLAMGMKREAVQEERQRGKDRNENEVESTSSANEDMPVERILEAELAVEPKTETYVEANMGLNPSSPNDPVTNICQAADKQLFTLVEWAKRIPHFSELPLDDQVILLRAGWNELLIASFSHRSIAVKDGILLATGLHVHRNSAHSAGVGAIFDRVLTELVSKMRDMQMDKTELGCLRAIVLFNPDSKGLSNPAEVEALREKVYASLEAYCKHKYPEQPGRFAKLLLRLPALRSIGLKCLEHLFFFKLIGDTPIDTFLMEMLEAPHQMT

As to `O=c1c2ccccc2nc2n1CCc1c-2[nH]c2ccccc12`, in [1], the Potency entry was “inactive”. The compound was called inactive in [2], in assay [3], in [4], in [5] and in assay [6].
On to `Cc1cnc(-c2cnc(NCCNc3ccc(C#N)cn3)nc2-c2ccc(Cl)cc2Cl)[nH]1`, for which the Potency entry in assay [7] is “inactive”. The compound was classed as inactive in [8]. Further, the Potency in assay [9] is 14.9 µM (active). The viability (% of control) in [10] is 9.76%. Moreover, the viability, percent of control in assay [11] is 22.7%.
For the compound `O=C(O)CCCc1c[nH]c2ccccc12`, the max response in assay [12] was 6.54% (inactive). Besides, the activity change % (negative = inhibition) in [13] is 3.26% (inactive). Also, the Potency in assay [14] is 61.1 µM (active).
Take `O=C(O)CO.[NH2-].[NH2-].[Pt+2]`: the Potency result in [1], in assay [15] and in assay [17] was “inactive” throughout. For the same compound, the compound was called inactive in assay [16].
On to `COc1ccc(C=Cc2cc(OC)c(OC)c(OC)c2)cc1O`, for which the Potency result in assay [7] and in assay [9] was “inactive” each time. In addition, the compound was called inactive in assay [8]. The viability (% of control) in assay [10] is 0.872%. Also, the viability, percent of control in [11] is 20.5%. Also, in assay [18], the Potency was 0.0015 µM (active).
`Nc1ccn([C@@H]2O[C@H](CO)[C@H](O)C2(F)F)c(=O)n1`: the Potency entry in [1], in [15] and in [17] was “inactive” each time. The Potency in assay [19] is 0.562 µM (active).
Turning to `COc1cc(C(=O)NS(=O)(=O)c2ccccc2C)ccc1Cc1cn(C)c2ccc(NC(=O)OC3CCCC3)cc12`, the Potency in assay [15] was 16.1 µM (active). For the same compound, the outcome in assay [16] was inactive. In addition, the Potency entry in [17] and in assay [19] was “inactive” each time.
Regarding `CN1c2cc(O)c(N=NC(N)=O)cc2CC1S(=O)(=O)O` (stereo not given), the Potency result in assay [1], in [15], in assay [17] and in assay [19] was “inactive” each time. Besides, the call in [16] was inactive.
With `O=C(O)c1ccc2cc(-c3ccc(O)c(C45CC6CC(CC(C6)C4)C5)c3)ccc2c1`, the Potency was 0.118 µM (active) in assay [7] and 14.9 µM (active) in assay [9]. In addition, in [8], the compound was called inactive. In addition, the viability (% of control) in assay [10] was found to be 2.27%. In [11], the viability, percent of control came to 1.91%.
On to `CC(=O)SC[C@@H](C)C(=O)N1CCC[C@H]1C(=O)N[C@@H](Cc1ccccc1)C(=O)O`, for which the Potency entry in assay [15], in [18] and in assay [20] was “inactive” each time. Besides, the result in assay [8] was inactive. Further, the Potency in assay [9] is 8.41 µM (active). Also, the viability (% of control) in assay [10] was 104%. For the same compound, the viability, percent of control in [11] turned out to be 97.5%.
Turning to `COC(=O)C[C@](O)(CCCC(C)(C)O)C(=O)O[C@@H]1C(OC)=C[C@]23CCCN2CCc2cc4c(cc2[C@H]13)OCO4`, the Potency entry in [1] and in assay [15] was “inactive” in each case. The result in [16] was inactive.
With `C[C@H]1C[C@@H]2[C@@H]([C@@H](O)C[C@@]3(C)[C@H]2CC[C@]3(O)C(=O)CO)[C@@]2(C)C=CC(=O)C=C12`, the Potency result in assay [1], in assay [15], in [17] and in assay [19] was “inactive” each time. In assay [16], the outcome was inactive.
For the compound `COC(=O)C1=C(C)NC(C)=C(C(=O)OCCN2CCN(C(c3ccccc3)c3ccccc3)CC2)C1c1cccc([N+](=O)[O-])c1` (stereo not given), in [1], the Potency was 3.98 µM (active). Also, the Potency entry in assay [15] was “inactive”.
As to `COc1ccc(CC2c3cc(OC)c(OC)cc3CC[N+]2(C)CCC(=O)OCCCCCOC(=O)CC[N+]2(C)CCc3cc(OC)c(OC)cc3C2Cc2ccc(OC)c(OC)c2)cc1OC` (stereo not given), in [1], the Potency result was “inactive”.
With `CC=C1NC(=O)[C@H]2CSSCCC=C[C@H](CC(=O)N[C@H](C(C)C)C(=O)N2)OC(=O)[C@H](C(C)C)NC1=O`, the Potency in [7] is 0.0935 µM (active). Moreover, the call in assay [8] was inactive. Further, the Potency result in assay [9] is “inactive”. Also, in assay [10], the viability (% of control) is 4.33%. In addition, the viability, percent of control in assay [11] is 3.6%.
